Assay results published in PubChem BioAssay AID1159580 (chemical genetic matrix, 2015).
Where “and” joins values, the source holds several entries; their conditions need not be identical. Identical values can stand only once. Out of some 5,500 compounds screened, about 2,000 (36%) were called active. Inconclusive results (about 18%) are left out. No stated cut-off is given here; in the data, active means normalized growth mostly below about 0.91 (no sharp cut-off); inconclusive means no clear call, values can overlap the other calls; inactive means mostly above about 0.92. This is one part of the list.

Assay: chemical genetic growth profiling, strain panel (AID 1159580);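 further: tested at 20 µM; growth read once vehicle control cultures reached saturation at 30 °C; 1 = growth at the plate median or of vehicle wells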
Conditions: S. cerevisiae deletion strains, growth OD

Question: Which normalized growth (locus YAL021C, strain ccr4, stronger effect = lower value) does the source give for `CO/N=C(\C(=O)NC1C(=O)N2C(C(=O)O)=C(COC(N)=O)CSC12)c1ccco1` (stereo unspecified) here?
Answer: Its normalized growth is 0.988 (inactive).

Question: And the normalized growth (locus YAL026C, strain drs2, stronger effect = lower value)?
Answer: Its normalized growth is 0.984 (inactive).

Question: And the normalized growth (locus YAL030W, strain snc1, stronger effect = lower value)?
Answer: Its normalized growth is 0.977 (inactive).

Question: What about the normalized growth (locus YBL061C, strain skt5, stronger effect = lower value) of the same molecule?
Answer: Its normalized growth is 0.967 (inactive).

Question: What about the normalized growth (locus YBR009C, strain hhf1, stronger effect = lower value) of the same molecule?
Answer: Its normalized growth is 0.985 (inactive).

Question: And the normalized growth (locus YBR021W, strain FUR4, stronger effect = lower value)?
Answer: The normalized growth was 0.0938 (active).

Question: And the normalized growth (locus YBR023C, strain chs3, stronger effect = lower value)?
Answer: The normalized growth was 0.964 (inactive).

Question: What about the normalized growth (locus YBR171W, strain sec66, stronger effect = lower value) of the same molecule?
Answer: Its normalized growth is 0.958 (inactive).

Question: What about the normalized growth (locus YBR229C, strain ROT2, stronger effect = lower value) of the same molecule?
Answer: Its normalized growth is 0.0259 (active).

Question: What about the normalized growth (locus YBR231C, strain swc5, stronger effect = lower value) of the same molecule?
Answer: Its normalized growth is 0.971 (inactive).

Question: What about the normalized growth (locus YBR279W, strain paf1, stronger effect = lower value) of the same molecule?
Answer: The normalized growth was 0.975 (inactive).

Question: And the normalized growth (locus YCL011C, strain gbp2, stronger effect = lower value)?
Answer: Its normalized growth is 0.968 (inactive).

Question: And the normalized growth (locus YCL016C, strain dcc1, stronger effect = lower value)?
Answer: The normalized growth was 0.969 (inactive).

Question: What about the normalized growth (locus YCL029C, strain bik1, stronger effect = lower value) of the same molecule?
Answer: The normalized growth was 0.0647 (active).

Question: And the normalized growth (locus YCL061C, strain MRC1, stronger effect = lower value)?
Answer: The normalized growth was 0.969 (inactive).

Question: And the normalized growth (locus YCL069W, strain vba3, stronger effect = lower value)?
Answer: The normalized growth was 0.977 (inactive).

Question: What about the normalized growth (locus YCR088W, strain abp1, stronger effect = lower value) of the same molecule?
Answer: The normalized growth was 0.975 (inactive).

Question: What about the normalized growth (locus YDL005C, strain med2, stronger effect = lower value) of the same molecule?
Answer: The normalized growth was 0.969 (inactive).

Question: And the normalized growth (locus YDL035C, strain GPR1, stronger effect = lower value)?
Answer: Its normalized growth is 0.0509 (active).

Question: What about the normalized growth (locus YDL040C, strain nat1, stronger effect = lower value) of the same molecule?
Answer: Its normalized growth is 0.981 (inactive).

Question: What about the normalized growth (locus YDL074C, strain BRE1, stronger effect = lower value) of the same molecule?
Answer: Its normalized growth is 0.0872 (active).

Question: And the normalized growth (locus YDL101C, strain DUN1, stronger effect = lower value)?
Answer: The normalized growth was 0.0518 (active).

Question: What about the normalized growth (locus YDL185W, strain tfp1, stronger effect = lower value) of the same molecule?
Answer: Its normalized growth is 0.0709 (active).

Question: And the normalized growth (locus YDL192W, strain arf1, stronger effect = lower value)?
Answer: Its normalized growth is 0.0602 (active).

Question: What about the normalized growth (locus YDR001C, strain nth1, stronger effect = lower value) of the same molecule?
Answer: Its normalized growth is 0.976 (inactive).

Question: What about the normalized growth (locus YDR069C, strain doa4, stronger effect = lower value) of the same molecule?
Answer: The normalized growth was 0.988 (inactive).

Question: And the normalized growth (locus YDR101C, strain arx1, stronger effect = lower value)?
Answer: The normalized growth was 0.0636 (active).

Question: What about the normalized growth (locus YDR137W, strain rgp1, stronger effect = lower value) of the same molecule?
Answer: The normalized growth was 0.945 (inactive).

Question: What about the normalized growth (locus YDR159W, strain sac3, stronger effect = lower value) of the same molecule?
Answer: Its normalized growth is 0.99 (inactive).

Question: What about the normalized growth (locus YDR162C, strain NBP2, stronger effect = lower value) of the same molecule?
Answer: Its normalized growth is 0.0497 (active).

Question: What about the normalized growth (locus YDR195W, strain ref2) of the same molecule?
Answer: Its normalized growth is 1 (inactive).

Question: What about the normalized growth (locus YDR297W, strain sur2, stronger effect = lower value) of the same molecule?
Answer: The normalized growth was 0.972 (inactive).

Question: What about the normalized growth (locus YDR318W, strain mcm21, stronger effect = lower value) of the same molecule?
Answer: Its normalized growth is 0.062 (active).

Question: What about the normalized growth (locus YDR334W, strain swr1, stronger effect = lower value) of the same molecule?
Answer: The normalized growth was 0.966 (inactive).

Question: What about the normalized growth (locus YDR335W, strain msn5, stronger effect = lower value) of the same molecule?
Answer: The normalized growth was 0.975 (inactive).

Question: What about the normalized growth (locus YDR388W, stronger effect = lower value) of the same molecule?
Answer: Its normalized growth is 0.0594 (active).

Question: And the normalized growth (locus YDR392W, strain spt3, stronger effect = lower value)?
Answer: The normalized growth was 0.894 (inactive).

Question: What about the normalized growth (locus YDR502C, strain sam2, stronger effect = lower value) of the same molecule?
Answer: The normalized growth was 0.057 (active).

Question: What about the normalized growth (locus YEL003W, strain gim4, stronger effect = lower value) of the same molecule?
Answer: Its normalized growth is 0.997 (inactive).

Question: What about the normalized growth (locus YEL037C, strain rad23, stronger effect = lower value) of the same molecule?
Answer: The normalized growth was 0.967 (inactive).

Question: What about the normalized growth (locus YEL061C, strain CIN8 (second series), stronger effect = lower value) of the same molecule?
Answer: The normalized growth was 0.976 (inactive).

Question: And the normalized growth (locus YEL061C, strain CIN8, stronger effect = lower value)?
Answer: The normalized growth was 0.0491 (active).

Question: And the normalized growth (locus YER015W, strain faa2, stronger effect = lower value)?
Answer: Its normalized growth is 0.968 (inactive).

Question: And the normalized growth (locus YER016W, strain bim1, stronger effect = lower value)?
Answer: Its normalized growth is 0.992 (inactive).

Question: What about the normalized growth (locus YER110C, stronger effect = lower value) of the same molecule?
Answer: The normalized growth was 0.0738 (active).

Question: What about the normalized growth (locus YER111C, strain swi4, stronger effect = lower value) of the same molecule?
Answer: The normalized growth was 0.976 (inactive).

Question: And the normalized growth (locus YER155C, strain BEM2 (second series), stronger effect = lower value)?
Answer: The normalized growth was 0.969 (inactive).

Question: And the normalized growth (locus YER155C, strain BEM2, stronger effect = lower value)?
Answer: The normalized growth was 0.0713 (active).

Question: And the normalized growth (locus YER167W, strain BCK2, stronger effect = lower value)?
Answer: The normalized growth was 0.0538 (active).

Question: And the normalized growth (locus YFR010W, strain ubp6, stronger effect = lower value)?
Answer: Its normalized growth is 0.966 (inactive).

Question: What about the normalized growth (locus YGL078C, strain dbp3, stronger effect = lower value) of the same molecule?
Answer: The normalized growth was 0.387 (active).

Question: And the normalized growth (locus YGL086W, strain mad1, stronger effect = lower value)?
Answer: The normalized growth was 0.0523 (active).

Question: What about the normalized growth (locus YGL167C, strain pmr1, stronger effect = lower value) of the same molecule?
Answer: The normalized growth was 0.96 (inactive).

Question: What about the normalized growth (locus YGL173C, strain kem1, stronger effect = lower value) of the same molecule?
Answer: The normalized growth was 0.969 (inactive).

Question: What about the normalized growth (locus YGL227W, strain vid30, stronger effect = lower value) of the same molecule?
Answer: Its normalized growth is 0.978 (inactive).

Question: And the normalized growth (locus YGL240W, strain doc1, stronger effect = lower value)?
Answer: Its normalized growth is 0.989 (inactive).

Question: And the normalized growth (locus YGL248W, strain PDE1, stronger effect = lower value)?
Answer: The normalized growth was 0.0434 (active).

Question: What about the normalized growth (locus YGL253W, strain hxk2, stronger effect = lower value) of the same molecule?
Answer: Its normalized growth is 0.99 (inactive).

Question: And the normalized growth (locus YGR135W, strain pre9, stronger effect = lower value)?
Answer: Its normalized growth is 0.0617 (active).

Question: And the normalized growth (locus YGR252W, strain gcn5, stronger effect = lower value)?
Answer: Its normalized growth is 0.126 (active).

Question: And the normalized growth (locus YHR013C, strain ard1, stronger effect = lower value)?
Answer: The normalized growth was 0.964 (inactive).

Question: And the normalized growth (locus YHR027C, strain rpn1, stronger effect = lower value)?
Answer: The normalized growth was 0.978 (inactive).

Question: What about the normalized growth (locus YHR030C, strain SLT2, stronger effect = lower value) of the same molecule?
Answer: Its normalized growth is 0.0514 (active) and 1.05 (inactive).

Question: What about the normalized growth (locus YHR079C, strain IRE1 (second series), stronger effect = lower value) of the same molecule?
Answer: Its normalized growth is 0.0616 (active).

Question: What about the normalized growth (locus YHR079C, strain IRE1, stronger effect = lower value) of the same molecule?
Answer: The normalized growth was 1.08 (inactive).

Question: And the normalized growth (locus YHR094C, strain hxt1, stronger effect = lower value)?
Answer: Its normalized growth is 0.0582 (active).

Question: And the normalized growth (locus YHR129C, strain ARP1, stronger effect = lower value)?
Answer: Its normalized growth is 0.056 (active).

Question: And the normalized growth (locus YHR142W, strain chs7, stronger effect = lower value)?
Answer: Its normalized growth is 0.926 (inactive).

Question: What about the normalized growth (locus YHR200W, strain rpn10, stronger effect = lower value) of the same molecule?
Answer: The normalized growth was 0.0599 (active).

Question: And the normalized growth (locus YIL066C, strain RNR3, stronger effect = lower value)?
Answer: Its normalized growth is 0.0444 (active).

Question: And the normalized growth (locus YIL073C, strain SPO22, stronger effect = lower value)?
Answer: Its normalized growth is 0.121 (active).

Question: What about the normalized growth (locus YIL125W, strain kgd1, stronger effect = lower value) of the same molecule?
Answer: Its normalized growth is 0.161 (active).

Question: And the normalized growth (locus YIR030C, strain dcg1, stronger effect = lower value)?
Answer: Its normalized growth is 0.0751 (active).

Question: And the normalized growth (locus YJL092W, strain hpr5, stronger effect = lower value)?
Answer: Its normalized growth is 0.98 (inactive).

Question: What about the normalized growth (locus YJL095W, strain BCK1 (second series), stronger effect = lower value) of the same molecule?
Answer: Its normalized growth is 0.98 (inactive).

Question: And the normalized growth (locus YJL095W, strain BCK1, stronger effect = lower value)?
Answer: Its normalized growth is 0.0608 (active) and 1.03 (inactive).

Question: And the normalized growth (locus YJL115W, strain asf1, stronger effect = lower value)?
Answer: Its normalized growth is 0.983 (inactive).

Question: What about the normalized growth (locus YJL129C, strain trk1, stronger effect = lower value) of the same molecule?
Answer: Its normalized growth is 0.971 (inactive).

Question: And the normalized growth (locus YJL134W, strain LCB3, stronger effect = lower value)?
Answer: The normalized growth was 0.0455 (active).

Question: What about the normalized growth (locus YJL154C, strain vps35, stronger effect = lower value) of the same molecule?
Answer: The normalized growth was 0.971 (inactive).

Question: And the normalized growth (locus YJL164C, strain tpk1, stronger effect = lower value)?
Answer: The normalized growth was 0.977 (inactive).

Question: And the normalized growth (locus YJL166W, strain qcr8, stronger effect = lower value)?
Answer: The normalized growth was 0.962 (inactive).

Question: And the normalized growth (locus YJL168C, strain set2, stronger effect = lower value)?
Answer: The normalized growth was 0.0569 (active).

Question: What about the normalized growth (locus YJL187C, strain SWE1 (second series), stronger effect = lower value) of the same molecule?
Answer: Its normalized growth is 0.0486 (active).

Question: And the normalized growth (locus YJL187C, strain SWE1, stronger effect = lower value)?
Answer: The normalized growth was 0.971 (inactive).

Question: What about the normalized growth (locus YJR043C, strain POL32, stronger effect = lower value) of the same molecule?
Answer: Its normalized growth is 0.0695 (active).
